Measurements from PubChem BioAssay (EPA / NIEHS).
The source made the active and inactive calls. Rule for the calls: active = hit-call score of the fitted dose curve at least 0.9, where 1 is the maximum; inactive = score below 0.9.

Columns and labels:
[1] = read-out: Tissue plasminogen activator (tPA), PLAT (gene 5327); assay: BSK_BE3C_tPA: BioMAP Diversity Plus: BE3C Assay for Tissue plasminogen activator (tPA) Biomarker Activity (AID 2283041); conditions: primary human bronchial epithelial cells; actives raise or lower the signal
Method in brief: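 Bidirectional curve fitting relative to DMSO defined activity, with tPA detected by ELISA in chemically treated human bronchial epithelial primary cells at 24 hours.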

[2] = read-out: Interleukin-8 (IL8), CXCL8 (gene 3576); assay: BSK_CASM3C_IL8: BioMAP Diversity Plus: CASM3C Assay for Interleukin-8 (IL8) Biomarker Activity (AID 2283042); conditions: primary human coronary artery smooth muscle cells; actives raise or lower the signal;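 note: IL-8 protein level quantified by ELISA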
[3] = read-out: Human Leukocyte Antigen - DR isotype (HLADR), HLA-DRA (gene 3122); assay: BSK_CASM3C_HLADR: BioMAP Diversity Plus: CASM3C Assay for Human Leukocyte Antigen - DR isotype (HLADR) Biomarker Activity (AID 2283043); conditions: primary human coronary artery smooth muscle cells; actives raise or lower the signal;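 note: cell-surface HLA-DR protein level quantified by ELISA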
[4] = read-out: Macrophage colony-stimulating factor (MCSF), CSF1 (gene 1435); assay: BSK_CASM3C_MCSF: BioMAP Diversity Plus: CASM3C Assay for Macrophage colony-stimulating factor (MCSF) Biomarker Activity (AID 2283044); conditions: primary human coronary artery smooth muscle cells; actives raise or lower the signal;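 note: M-CSF protein amount quantified by ELISA after 24 h exposure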
[5] = read-out: Low-density lipoprotein receptor (LDLR), LDLR (gene 3949); assay: BSK_CASM3C_LDLR: BioMAP Diversity Plus: CASM3C Assay for Low-density lipoprotein receptor (LDLR) Biomarker Activity (AID 2283045); conditions: primary human coronary artery smooth muscle cells; actives raise or lower the signal;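 note: LDLR protein level on the cell surface quantified by ELISA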
[6] = read-out: Monocyte Chemoattractant Protein-1 (MCP1), CCL2 (gene 6347); assay: BSK_CASM3C_MCP1: BioMAP Diversity Plus: CASM3C Assay for Monocyte Chemoattractant Protein-1 (MCP1) Biomarker Activity (AID 2283046); conditions: primary human coronary artery smooth muscle cells; actives raise or lower the signal;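 note: MCP-1 level quantified by ELISA 24 h after dosing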
[7] = BSK_CASM3C_Proliferation: Cell Proliferation Assessment in the BioMAP Diversity Plus: CASM3C Assay (AID 2283047); conditions: primary human coronary artery smooth muscle cells;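 note: sulforhodamine B total protein stain as relative cell number at 560 nm; sub-confluent cells exposed 48 h before staining; fitted both ways against DMSO so gain or loss of cell number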
[8] = read-out: Monokine induced gamma interferon (MIG), CXCL9 (gene 4283); assay: BSK_CASM3C_MIG: BioMAP Diversity Plus: CASM3C Assay for Monokine induced gamma interferon (MIG) Biomarker Activity (AID 2283048); conditions: primary human coronary artery smooth muscle cells; actives raise or lower the signal;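 note: MIG protein level measured by ELISA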
[9] = read-out: serum amyloid A (SAA), SAA1 (gene 6288); assay: BSK_CASM3C_SAA: BioMAP Diversity Plus: CASM3C Assay for serum amyloid A (SAA) Biomarker Activity (AID 2283049); conditions: primary human coronary artery smooth muscle cells; actives raise or lower the signal;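 note: SAA protein level quantified by ELISA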
[10] = BSK_CASM3C_SRB: Viability Assessment in the BioMAP Diversity Plus: CASM3C Assay (AID 2283050); conditions: primary human coronary artery smooth muscle cells;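 note: total protein by SRB staining as cytotoxicity measure in parallel cultures; cells exposed to compound for 24 h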
[11] = read-out: Thrombomodulin, THBD (gene 7056); assay: BSK_CASM3C_Thrombomodulin: BioMAP Diversity Plus: CASM3C Assay for Thrombomodulin Biomarker Activity (AID 2283051); conditions: primary human coronary artery smooth muscle cells; actives raise or lower the signal;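 note: thrombomodulin protein level measured by ELISA 24 h after dosing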
[12] = read-out: Tissue Factor, F3 (gene 2152); assay: BSK_CASM3C_TissueFactor: BioMAP Diversity Plus: CASM3C Assay for Tissue Factor Biomarker Activity (AID 2283052); conditions: primary human coronary artery smooth muscle cells; actives raise or lower the signal;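 note: cell surface tissue factor protein level read by ELISA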
[13] = read-out: Interferon-gamma inducible Protein 10 (IP10), CXCL10 (gene 3627); assay: BSK_hDFCGF_IP10: BioMAP Diversity Plus: hDFCGF Assay for Interferon-gamma inducible Protein 10 (IP10) Biomarker Activity (AID 2283053); conditions: primary human foreskin fibroblasts; actives raise or lower the signal
Method in brief: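 IP-10 levels, quantified by ELISA, are taken from human foreskin fibroblast cultures 24 h after chemical treatment, with DMSO serving as negative control and baseline for bidirectional analysis.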

[14] = read-out: Urokinase-type plasminogen activator receptor (uPAR), PLAUR (gene 5329); assay: BSK_CASM3C_uPAR: BioMAP Diversity Plus: CASM3C Assay for Urokinase-type plasminogen activator receptor (uPAR) Biomarker Activity (AID 2283054); conditions: primary human coronary artery smooth muscle cells; actives raise or lower the signal;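 note: cell-surface uPAR protein level quantified by ELISA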
[15] = read-out: Vascular cell adhesion molecule 1 (VCAM1), VCAM1 (gene 7412); assay: BSK_CASM3C_VCAM1: BioMAP Diversity Plus: CASM3C Assay for Vascular cell adhesion molecule 1 (VCAM1) Biomarker Activity (AID 2283055); conditions: primary human coronary artery smooth muscle cells; actives raise or lower the signal;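 note: VCAM-1 protein level quantified by ELISA on the cells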
[16] = read-out: Collagen III, COL3A1 (gene 1281); assay: BSK_hDFCGF_CollagenIII: BioMAP Diversity Plus: hDFCGF Assay for Collagen III Biomarker Activity (AID 2283056); conditions: primary human foreskin fibroblasts; actives raise or lower the signal
Method in brief: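 Response relative to DMSO, fitted in both directions, reflects ELISA-measured collagen III in human primary skin fibroblasts 24 h after compound addition.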

[17] = read-out: Epidermal growth factor receptor (EGFR), EGFR (gene 1956); assay: BSK_hDFCGF_EGFR: BioMAP Diversity Plus: hDFCGF Assay for Epidermal growth factor receptor (EGFR) Biomarker Activity (AID 2283057); conditions: primary human foreskin fibroblasts; actives raise or lower the signal
Method in brief: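 Measured by ELISA: EGFR levels on primary human foreskin fibroblasts 24 h after chemical treatment, analysed relative to DMSO with bidirectional fitting.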

[18] = read-out: Interleukin-8 (IL8), CXCL8 (gene 3576); assay: BSK_hDFCGF_IL8: BioMAP Diversity Plus: hDFCGF Assay for Interleukin-8 (IL8) Biomarker Activity (AID 2283058); conditions: primary human foreskin fibroblasts; actives raise or lower the signal
Method in brief: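 Fibroblast monolayers (human foreskin, hDFCGF) received test chemical for 24 h before ELISA detection of IL-8; either increases or decreases relative to DMSO count as activity.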

[19] = BSK_hDFCGF_Proliferation: Cell Proliferation Assessment in the BioMAP Diversity Plus: hDFCGF Assay (AID 2283059); conditions: primary human foreskin fibroblasts;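 note: curves fitted for both rise and fall of signal versus DMSO baseline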
Method in brief: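 Primary human foreskin fibroblasts, sub-confluent; […]; 10% TCA fix, 0.1% SRB stain, A560 total protein. Gain/loss fitted bidirectionally vs DMSO control.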

[20] = read-out: Macrophage colony-stimulating factor (MCSF), CSF1 (gene 1435); assay: BSK_hDFCGF_MCSF: BioMAP Diversity Plus: hDFCGF Assay for Macrophage colony-stimulating factor (MCSF) Biomarker Activity (AID 2283060); conditions: primary human foreskin fibroblasts; actives raise or lower the signal
Method in brief: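 fibroblasts (human foreskin, primary), 24 h post-dose; M-CSF by ELISA; bidirectional fit, DMSO = baseline.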

Measured: AC50

Brc1ccc(Oc2ccccc2)cc1
inactive: all assays above

CC(C)(C)OOC(C)(C)CCC(C)(C)OOC(C)(C)C
active: [19] 31.3 µM
inactive: all other assays above

OCCOCCO
not listed: [16]
inactive: all other assays above

N#CC(Br)(Br)C(N)=O
not listed: [19]
inactive: all other assays above

c1ccc(C2CO2)cc1 (centres undefined)
not listed: [19]
inactive: all other assays above

C1=Cc2cccc3cccc1c23
not listed: [19]
inactive: all other assays above

O=C(Nc1ccccc1)c1ccccc1I
not listed: [16]
inactive: all other assays above

Clc1ccc(C(c2ccc(Cl)cc2)C(Cl)(Cl)Cl)cc1
active: [3] 31.4 µM | [4] 14.7 µM | [5] 32.1 µM | [6] 36.9 µM | [7] 29.1 µM | [9] 33.3 µM | [10] 27.7 µM | [11] 6.95 µM | [12] 33.2 µM | [13] 14.1 µM | [14] 20 µM | [15] 20 µM | [18] 27.3 µM | [19] 5.38 µM | [20] 10.9 µM
inactive: [1] | [2] | [8] | [17]

N#CC(Br)Br
not listed: [16]
inactive: all other assays above

Nc1ccc(N=Nc2ccccc2)cc1
active: [3] 16.8 µM | [13] 29.3 µM | [14] 3.9 µM | [19] 8 µM
not listed: [16]
inactive: all other assays above

COC(=O)Nc1nc2ccccc2[nH]1
active: [3] 5.43 µM | [7] 8.49 µM | [14] 9.38 µM | [19] 0.224 µM
not listed: [16]
inactive: all other assays above

CCC12COCN1COC2
active: [7] 4.32 µM
not listed: [16]
inactive: all other assays above

[Cl-].[Cl-].[Hg+2]
inactive: [17]
active: [1] 31.8 µM | [2] 35.5 µM | [3] 25.4 µM | [4] 26.5 µM | [5] 34.8 µM | [6] 33.5 µM | [7] 29.3 µM | [8] 33.9 µM | [9] 30.6 µM | [10] 36.6 µM | [11] 5.21 µM | [12] 32.6 µM | [13] 11.5 µM | [14] 34.4 µM | [15] 26.5 µM | [16] 11.6 µM | [18] 13.6 µM | [20] 10.7 µM
